PubChem BioAssay (NCATS)
Values without a mark were called inactive. Inconclusive results are not listed. Entries that show only a call come without a potency. Activity calls are given as the source filed them. The call rests on the fitted dose curve; in most records, active means well fitted curve in the direction sought with a large enough effect; inconclusive means small, poorly fitted or top-dose-only effect, or another doubt; inactive means no such curve, though single readings can be large; an effect the other way counts as inactive or inconclusive.

Legend:
[1] = target: Glutathione peroxidase 1 (Homo sapiens) (UniProt P07203); test: Primary qHTS Assay for Inhibitors of Recombinant Selenoprotein Glutathione Peroxidase 1 (GPX1) (AID 1845191); further: nearly all actives have a fitted effect of over 65% in size; further: potency means the concentration at half of the fitted maximal effect
Chain of Glutathione peroxidase 1 (Homo sapiens) (P07203 whole entry, looked up): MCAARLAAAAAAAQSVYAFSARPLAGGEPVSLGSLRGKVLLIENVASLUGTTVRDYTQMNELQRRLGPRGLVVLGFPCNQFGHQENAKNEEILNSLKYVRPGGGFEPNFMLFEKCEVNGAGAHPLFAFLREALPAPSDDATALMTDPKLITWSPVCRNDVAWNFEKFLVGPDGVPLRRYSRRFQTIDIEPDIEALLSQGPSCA
Procedure, shortened: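 NADPH consumption tracked by fluorescence at 340/450 nm between t=0 and t=15 min, room temperature. Final mix: 10 nM GPX1, 100 nM glutathione reductase, 1 mM GSH, 0.5 mM NADPH, 0.5 mM cumene hydroperoxide, 0.01% BSA; 30 min compound–enzyme preincubation.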

[2] = target: Phospholipid hydroperoxide glutathione peroxidase GPX4 (Homo sapiens) (UniProt P36969); test: Primary qHTS Assay for Inhibitors of Recombinant Selenoprotein Glutathione Peroxidase 4 (GPX4) (AID 1845192); further: nearly all actives have a fitted effect of over 65% in size; further: potency means the concentration at half of the fitted maximal effect; on activity change, negative = inhibition: series mostly up to about 50 µM
Chain of Phospholipid hydroperoxide glutathione peroxidase GPX4 (Homo sapiens) (P36969 whole entry, looked up): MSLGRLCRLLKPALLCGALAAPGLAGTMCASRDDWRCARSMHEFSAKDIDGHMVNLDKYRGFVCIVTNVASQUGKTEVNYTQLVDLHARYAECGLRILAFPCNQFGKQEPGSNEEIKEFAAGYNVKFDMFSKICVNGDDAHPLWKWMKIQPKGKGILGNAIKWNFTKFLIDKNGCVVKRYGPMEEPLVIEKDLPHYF
Procedure, shortened: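 NADPH consumption followed by fluorescence at 340/450 nm, t=0 and after 15 min at room temperature. Reaction started with cumene hydroperoxide (0.5 mM final) after 30 min compound–GPX4 preincubation; final 200 nM GPX4, 100 nM GR, 1 mM GSH, 0.5 mM NADPH.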

[3] = target: Luciferin 4-monooxygenase (Photinus pyralis) (UniProt P08659); test: Primary firefly luciferase (FLuc) qHTS assay for identification of artifact compounds. (AID 1845220); further: nearly all actives have a fitted effect of over 60% in size; on activity change, negative = inhibition: series mostly up to about 54 µM
Procedure, shortened: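 Compounds sat 15 min at room temperature with 10 uM luciferin and 10 uM ATP (pH 7.6 Tris acetate). Firefly luciferase (10 nM final) was then added, and luminescence was read 5 min later. Data normalized to no-enzyme and DMSO controls were Hill-fitted.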

[4] = Primary fluorescence-based thiol-reactive (MSTI) qHTS assay for identification of artifact compounds. (AID 1845221); further: nearly all actives have a fitted effect of over 65% in size; further: potency means the concentration at half of the fitted maximal effect;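 on activity change, negative = thiol reactive: series mostly up to about 54 µM; thiol-reactive compounds lower the probe fluorescence signal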
Procedure, shortened: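 Reactivity toward the thiol probe MSTI (4 uM) is scored by fluorescence at Ex/Em 525/598 nm after 1 h at room temperature. Acetyl-MSTI and MSTI define the activity scale.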

[5] = tested on: Nanoluciferase (engineered Oplophorus gracilirostris luciferase); test: Primary Nanoluciferase (NLuc) qHTS assay for identification of artifact compounds. (AID 1845222); further: series mostly up to about 54 µM
Procedure, shortened: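 Luminescence from secreted NLuc (filtered, 1:55-diluted S16 cell medium) read 5 min after Nano-Glo substrate; compounds preincubated 15 min, RT. Hill fits of inhibition normalized to DMSO and no-enzyme.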

[6] = Primary redox qHTS assay for identification of artifact compounds. (AID 1845223)
Procedure, shortened: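 Redox-cycling detection via DTT (250 uM final) oxidation coupled to Amplex Red (25 uM)/HRP (250 mU/mL) in HBSS. 15 min preincubation plus 30 min after DTT, room temperature. Ex/Em 525/598 nm; 4-parameter Hill fit against DMSO and 10 uM DA3003.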

SMILES: CC(C)CCC(=O)CC1c2ccccc2C(=O)N1c1ccc2ccc(Cl)nc2n1 (configuration not stated)
- Potency [1]: inactive
- Potency [2]: inactive
- Potency [3]: inactive
- Potency [4]: inactive
- Potency [5]: inactive
- Potency [6]: inactive

SMILES: COc1c(C)c(OCC(O)C(C)(C)O)cc2c1COC2=O (configuration not stated)
- Potency [1]: inactive
- Potency [2]: inactive
- Potency [3]: inactive
- Potency [4]: inactive
- Potency [5]: inactive
- Potency [6]: inactive

SMILES: C=C1C[C@]23C[C@H]1CC[C@H]2[C@@]12CC[C@H](O)[C@@](C)(C(=O)O1)[C@H]2[C@@H]3C(=O)O
- Potency [1]: inactive
- Potency [2]: inactive
- Potency [3]: inactive
- Potency [4]: inactive
- Potency [5]: inactive
- Potency [6]: inactive

SMILES: C[C@@H]1N[C@H]2N(C1=O)c1ccccc1[C@@]2(O)C[C@@H]1C(=O)N[C@@H](C)c2nc3ccccc3c(=O)n21
- Potency [1]: inactive
- Potency [2]: inactive
- Potency [3]: inactive
- Potency [4]: inactive
- Potency [5]: inactive
- Potency [6]: inactive

SMILES: CC1=C(CO)C(=O)O[C@@H]([C@@H](C)[C@H]2CC[C@H]3[C@@H]4C[C@H]5O[C@]56[C@@H](O)C=CC(=O)[C@]6(C)[C@H]4CC[C@]23C)C1
- Potency [1]: inactive
- Potency [2]: inactive
- Potency [3]: inactive
- Potency [4]: inactive
- Potency [5]: inactive
- Potency [6]: inactive

SMILES: C=CC(C)(O)C(O)CC1C(C)(O)C(O)C(O)C2C(C)(C)CCCC21C (configuration not stated)
- Potency [1]: inactive
- Potency [2]: inactive
- Potency [3]: inactive
- Potency [4]: inactive
- Potency [5]: inactive
- Potency [6]: inactive

SMILES: COC1CC(OC2CCC3(C)C(=CCC4C3C(OC(C)=O)C(OC(=O)/C=C/c3ccccc3)C3(C)C(C(C)O)CCC43O)C2)OC(C)C1OC1CC(OC)C(OC2OC(C)C(OC3OC(CO)C(O)C(O)C3O)C(OC)C2O)C(C)O1 (configuration not stated)
- outcome [1]: inactive [at 9.52 µM]
- activity change, negative = inhibition [2]: 0.674% [at 9.73 µM]
- activity change, negative = inhibition [3]: 0.278% [at 11.6 µM]
- activity change, negative = thiol reactive [4]: 40.8% [at 11.5 µM]
- activity, negative = inhibition [5]: 3.09% [at 11.6 µM]
- redox activity (% of DA3003) [6]: -2.26% [at 11.5 µM]

SMILES: O=C(O)Cc1cn(C2OCC(O)C(O)C2O[C@@H]2O[C@H](CO)[C@@H](O)[C@H](O)[C@H]2O)c2ccccc12 (some centres not stated)
- Potency [1]: inactive
- Potency [2]: inactive
- Potency [3]: inactive
- Potency [4]: inactive
- Potency [5]: inactive
- Potency [6]: inactive

SMILES: C[C@H](Oc1ccc(S(C)(=O)=O)cc1C(=O)N1CCN(c2ncc(C(F)(F)F)cc2F)CC1)C(F)(F)F
- Potency [1]: inactive
- Potency [2]: inactive
- Potency [3]: inactive
- Potency [4]: inactive
- Potency [5]: inactive
- Potency [6]: inactive

SMILES: C[C@H]1[C@H](O)O[C@@H]2O[C@@]3(C)CC[C@H]4[C@H](C)CC[C@@H]1[C@@]24OO3
- Potency [1]: inactive
- Potency [2]: inactive
- Potency [3]: inactive
- Potency [4]: inactive
- Potency [5]: inactive
- Potency [6]: inactive

SMILES: COc1cc2occc2c(O[C@@H]2O[C@H](CO)[C@@H](O)[C@H](O)[C@H]2O)c1CCC(=O)O
- Potency [1]: 11.1 µM (active)
- Potency [2]: 11.1 µM (active)
- Potency [3]: inactive
- Potency [4]: 5.19 µM (active)
- Potency [5]: inactive
- Potency [6]: inactive

SMILES: C=C1[C@H](OC(C)=O)[C@H]2[C@@H](OC(C)=O)[C@](C)(OC(C)=O)C[C@]2(OC(C)=O)C(=O)[C@H](C)/C=C/C(C)(C)C(=O)[C@H](OC(=O)C(C)C)[C@H]1OC(C)=O
- Potency [1]: inactive
- Potency [2]: inactive
- Potency [3]: inactive
- Potency [4]: inactive
- Potency [5]: inactive
- Potency [6]: inactive

SMILES: C[C@@H]1C(=O)O[C@H](C)[C@H]1CC(=O)[C@](C)(O)[C@H]1CC[C@@]2(O)C3=CC(=O)[C@@H]4C[C@@H](O)[C@@H](O)C[C@]4(C)C3CC[C@]12C (some centres not stated)
- Potency [1]: inactive
- Potency [2]: inactive
- Potency [3]: inactive
- Potency [4]: inactive
- Potency [5]: inactive
- Potency [6]: inactive

SMILES: C[C@@H]1C[C@H]2O[C@@H]2/C=C\C=C\C(=O)Cc2c(Cl)c(O)cc(O)c2C(=O)O1
- Potency [1]: inactive
- Potency [2]: inactive
- activity change, negative = inhibition [3]: -8.64% [at 11.6 µM]
- activity change, negative = thiol reactive [4]: -4.56% [at 11.5 µM]
- activity, negative = inhibition [5]: -2.67% [at 11.6 µM]
- redox activity (% of DA3003) [6]: 4.19% [at 11.5 µM]

SMILES: CCc1cccc(CC)c1NC(=O)c1nn(C)c2c1CCc1cnc(Nc3ccc(C(=O)NC4CCN(C)CC4)cc3OC(F)(F)F)nc1-2
- Potency [1]: inactive
- Potency [2]: inactive
- Potency [3]: inactive
- Potency [4]: inactive
- Potency [5]: inactive
- Potency [6]: inactive

SMILES: CC1(C)CC[C@]2(C(=O)O[C@@H]3O[C@H](CO)[C@@H](O)[C@H](O)[C@H]3O)CC[C@]3(C)C(=CCC4[C@@]5(C)C[C@@H](O)[C@H](O)[C@](C)(C(=O)O)C5CC[C@]43C)C2C1O (some centres not stated)
- Potency [1]: inactive
- Potency [2]: inactive
- Potency [3]: inactive
- Potency [4]: inactive
- Potency [5]: inactive
- Potency [6]: inactive

SMILES: COc1ccc(N(C)c2nc(C)nc3ccccc23)cc1
- Potency [1]: inactive
- Potency [2]: inactive
- Potency [3]: inactive
- Potency [4]: inactive
- Potency [5]: inactive
- Potency [6]: inactive

SMILES: COc1cc([C@H]2c3cc(O)c(OC)cc3C[C@@H](CO[C@@H]3O[C@H](CO)[C@@H](O)[C@H](O)[C@H]3O)[C@@H]2CO)ccc1O
- Potency [1]: inactive
- Potency [2]: inactive
- Potency [3]: inactive
- Potency [4]: 8.22 µM (active)
- Potency [5]: inactive
- Potency [6]: inactive

SMILES: CCCCC1CCN(CCCC(=O)c2ccccc2C)CC1
- Potency [1]: inactive
- Potency [2]: inactive
- Potency [3]: inactive
- Potency [4]: inactive
- Potency [5]: inactive
- Potency [6]: inactive

SMILES: CCNC(=O)C1OC(n2cnc3c(N)nc(NCCc4ccc(CCC(=O)O)cc4)nc32)C(O)C1O (configuration not stated)
- Potency [1]: inactive
- Potency [2]: inactive
- Potency [3]: inactive
- Potency [4]: inactive
- Potency [5]: inactive
- Potency [6]: inactive

SMILES: C=C(C(=O)O)C1CCC2(C)CCCC(C)(O)C2C1 (configuration not stated)
- Potency [1]: inactive
- Potency [2]: inactive
- Potency [3]: inactive
- Potency [4]: 21.2 µM (active)
- Potency [5]: inactive
- Potency [6]: inactive

SMILES: Cc1ccccc1CN1C2=NCCN2C(=O)C2=C1CCN(Cc1ccccc1)C2
- Potency [1]: inactive
- Potency [2]: inactive
- Potency [3]: inactive
- Potency [4]: inactive
- Potency [5]: inactive
- Potency [6]: inactive
